Sampled rows, rich in hits. Any-hit rate of the full collection: about 12%.
Pf growth 96h: P. falciparum growth inhibition at 96 hours; P. falciparum luciferase reporter growth, 96 h; Potency, µM (highest dose often 28.7 µM), hits mostly inhibitors; 320,000 tested, 6.9% active
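Cell-based qHTS: luciferase-tagged P. falciparum in erythrocytes (2% hematocrit, 0.05% parasitemia final) incubated with compounds for 96 hours, 37 C, 5% CO2; luciferase detection reagent then added and luminescence measured.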
Sm TGR inh: S. mansoni TGR enzyme inhibition; Q962Y6; purified TGR, DTNB reduction, TNB absorbance 405 nm; Potency, µM (doses to about 114 µM), usual class: inhibitors; 360,000 tested, 3% active; AID 485364; further: nearly all actives have a fitted effect of over 60% in size
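TGR 20 nM + NADPH 100 uM (dispensed conc.), cpd preinc 15 min RT; start with NADPH (500 uM addition) then DTNB (15 mM addition). Kinetic TNB absorbance, 405 nm filter. Four-parameter Hill fit across titration.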
SARS PLP yeast: blocks SARS-CoV papain-like protease in a yeast assay; S. cerevisiae expressing SARS-CoV PLpro, growth rescue; Potency, µM (series often up to 32.9 µM), usual class: activators; 330,000 tested, 0.19% active; AID 485353; calls by dose curve; further: nearly all actives have a fitted effect of over 55% in size
Pf growth 48h: inhibits P. falciparum growth in the first generation, 48 h | P. falciparum luciferase growth in erythrocytes, 48 h | Potency, µM (titrated, usually from 28.7 µM), most hits filed as inhibitors | 310,000 tested, 5.9% active | AID 504832
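Luminescence readout; reporter = integrated firefly luciferase in P. falciparum. RBC culture at 2% hematocrit, 0.1% parasitemia final, 37 C/5% CO2; decreased signal taken as growth inhibition.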
AmpC no deterg: blocks E. coli AmpC beta-lactamase in detergent-free assay | P00811 | AmpC nitrocefin hydrolysis, absorbance 480 nm, 0.0001% Triton | Potency, µM (titrated, usually from 57.1 µM), usual class: inhibitors | 330,000 tested, 0.52% active | AID 485341; further: nearly all actives have a fitted effect of over 20% in size
Target sequence (P00811 whole entry, looked up): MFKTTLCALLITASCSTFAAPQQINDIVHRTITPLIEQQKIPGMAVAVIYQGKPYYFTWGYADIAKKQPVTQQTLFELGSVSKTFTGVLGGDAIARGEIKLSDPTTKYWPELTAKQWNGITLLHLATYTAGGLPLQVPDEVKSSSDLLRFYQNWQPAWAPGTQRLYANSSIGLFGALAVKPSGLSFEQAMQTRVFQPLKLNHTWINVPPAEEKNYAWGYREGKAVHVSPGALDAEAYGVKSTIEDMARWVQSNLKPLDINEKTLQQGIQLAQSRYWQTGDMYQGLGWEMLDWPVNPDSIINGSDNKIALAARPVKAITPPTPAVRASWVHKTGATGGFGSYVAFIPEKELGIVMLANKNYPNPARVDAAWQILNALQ
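AmpC (5.3 nM in the dispensed reagent) in 20 mM phosphate pH 7.0 with 0.01% (detergent screen) or 0.0001% Triton X-100 was preincubated with compounds for 15 min at room temperature. Nitrocefin was then added from an 800 uM solution, and hydrolysis was followed at 480 nm.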
AmpC detergent: blocks E. coli AmpC beta-lactamase in detergent assay | P00811 | AmpC hydrolysis of nitrocefin, absorbance 480 nm, 0.01% Triton | Potency, µM (series often up to 114 µM), actives largely listed as inhibitors | 370,000 tested, 0.041% active | AID 485294; further: nearly all actives have a fitted effect of over 25% in size
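20 mM phosphate pH 7.0 + 0.01% (detergent screen) or 0.0001% Triton X-100; 5.3 nM AmpC reagent; cpd preinc 15 min RT; nitrocefin (800 uM stock) to start; A480 q20 s × 4 min; Activity was normalised to no-enzyme and no-compound control wells.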
Of the large screens only hits and unclear results are named; the others gave an inactive call. Unless noted, the call rests on the fitted dose curve; in most records, active means well fitted curve in the direction sought with a large enough effect; inconclusive means small, poorly fitted or top-dose-only effect, or another doubt; inactive means no such curve, though single readings can be large; an effect the other way counts as inactive or inconclusive.

Cc1ccc(N2C(=O)[C@@H]3[C@H](C2=O)C2c4ccccc4C=CN2[C@@H]3C(=O)c2ccco2)cc1 (stereo partly drawn)	Sm TGR inh 28.2µM, Pf growth 48h inconclusive
CCOC(=O)CN(C(=O)COc1nc(-c2ccccc2)cc(C)c1C#N)c1ccccc1	Pf growth 96h inconclusive, Pf growth 48h inconclusive
COc1ccc(S(=O)(=O)CCC(=O)NCCc2ccc(S(N)(=O)=O)cc2)cc1	Pf growth 96h 9.3µM, Sm TGR inh 40µM
COc1ccc(CNS(=O)(=O)c2ccc(F)c(C(=O)Nc3ccc(OC)cc3)c2)cc1	Pf growth 96h inconclusive
COc1ccc(C2c3ccc4ccccc4c3Oc3ncn(CCCN(C)C)c(=N)c32)cc1 (stereo not drawn)	Pf growth 96h 1.7µM, Pf growth 48h 1.7µM
CCCOc1cccc(-c2nn(-c3ccccc3)cc2/C=C(\C#N)C(=O)NCCCn2ccnc2)c1	Pf growth 96h 10µM, Pf growth 48h 2.1µM
COc1ccccc1N1CCN(CC(=O)N2CCCC2)CC1	Pf growth 96h inconclusive
Cc1ccc(NC(=O)CCS(=O)(=O)c2cccc3nonc23)c(Br)c1	Sm TGR inh 31.6µM
CCOC(=O)c1ccoc1CSCc1ccc(C(=O)OC)o1	Sm TGR inh 28.2µM
COc1ccc(OC)c(CN2CCN(CCc3ccccc3)C(CCO)C2)c1 (stereo not drawn)	Pf growth 96h 13µM
COc1ccc(C(=O)Nc2ccc(NC(C)=O)cc2)cc1S(=O)(=O)N(C)Cc1ccccc1	Pf growth 96h 4.7µM, Pf growth 48h inconclusive
Cn1c(SCC(=O)NC2CCCC2)nnc1C(F)(F)F	none
CN(C)S(=O)(=O)c1ccc2c(c1)N(CC(=O)N1CCN(c3cccc(Cl)c3)CC1)CCS2	none (no result: Pf growth 96h, SARS PLP yeast, Pf growth 48h, AmpC no deterg)
CSc1nc(Sc2ccccc2Cl)c2ccccc2n1	Pf growth 48h inconclusive
COC(=O)[C@@]1(Cc2ccc(F)cc2)[C@H]2c3cc(C(=O)N(C)C)n(Cc4ccc(OC)c(OC)c4)c3C[C@H]2CN1C(=O)c1ccccc1	Pf growth 96h 5.22µM, Pf growth 48h inconclusive
CCCCCOc1ccc(Cn2c(=O)oc3ccc(C)cc32)cc1OC	none (no result: Pf growth 96h, SARS PLP yeast, Pf growth 48h, AmpC no deterg)
CCCCCCC(=O)O[C@H]1CC[C@H]2[C@@H]3CCC4CC(=O)C=C(C)[C@]4(C)[C@H]3CC[C@]12C (stereo partly drawn)	Pf growth 96h 6.7µM, Pf growth 48h 4.8µM (no result: Sm TGR inh, SARS PLP yeast, AmpC no deterg, AmpC detergent)
Cc1cc(C)nc(NS(=O)(=O)c2ccc(NC(=S)NC(=O)c3ccco3)cc2)n1	Sm TGR inh 14µM
COC(=O)c1[nH]c2ccc(Cl)cc2c1NC(=O)CCN1CCN(C2CCCCC2)CC1	Pf growth 96h 3.7µM, Pf growth 48h 12µM
CCNC(=O)NC1(C(=O)Nc2ccc3c(c2)CCC3)CCCCC1	Pf growth 96h 2.9µM, Sm TGR inh inconclusive
COc1ccccc1N(C(=O)c1cncc(Br)c1)c1nc(-c2ccc(C)cc2)cs1	Pf growth 96h 7.4µM, Pf growth 48h inconclusive
NC(=S)N=Nc1ccc(NN=C(N)N)cc1	Pf growth 96h inconclusive, Sm TGR inh 50µM, Pf growth 48h 1.2µM, AmpC detergent inconclusive
COc1ccc(NC2=C(c3ccc(C(F)(F)F)cc3)C(=O)c3ccccc32)cc1	none (no result: Pf growth 96h, SARS PLP yeast, Pf growth 48h, AmpC no deterg)
Cc1ccc2[nH]c(CN3CCC(CO)(CC4CCCCO4)CC3)c(C)c2c1 (stereo not drawn)	Pf growth 96h inconclusive, Pf growth 48h 9.28µM
Cc1cc(C(=O)N/N=C/c2cc(Br)c(Br)o2)n[nH]1	Sm TGR inh 10µM
COc1cc(C(=O)Nc2ccc(C(=O)O)cc2)ccc1OC(C)=O	Pf growth 96h 2.3µM
O=C(CNC(=O)c1ccccc1)N/N=C/c1ccc([N+](=O)[O-])o1	Pf growth 96h inconclusive, Sm TGR inh inconclusive, Pf growth 48h 4.7µM, AmpC detergent inconclusive
O=C(CNc1ccccc1)N/N=C/c1ccc([N+](=O)[O-])o1	Pf growth 96h 2.6µM, Sm TGR inh inconclusive, Pf growth 48h 3.7µM
CC(C)c1ccc(N=c2c([N+](=O)[O-])nn(-c3ccc4c(c3)OCCO4)n2O)cc1	Pf growth 96h inconclusive, Sm TGR inh 12.6µM, Pf growth 48h 10.4µM, AmpC no deterg inconclusive, AmpC detergent inconclusive
Cc1ccc(-n2nnnc2SCC(=O)NCC2(N3CCOCC3)CCCCC2)cc1	Pf growth 96h inconclusive, Pf growth 48h inconclusive
Cc1onc(-c2ccccc2)c1C(=O)N/N=C/c1ccccc1OC(C)C	none
CCc1ccc2oc(C(=O)NCc3ccccc3)cc(=O)c2c1	none (no result: Pf growth 96h, SARS PLP yeast, Pf growth 48h, AmpC no deterg)
O=C(CN(C1CCCCC1)S(=O)(=O)c1ccccc1)NCc1ccco1	Pf growth 96h 4.65µM
O=C(N/N=C/c1c(O)n(CCc2ccc(F)cc2)c(=O)[nH]c1=O)c1ccccc1	Pf growth 96h inconclusive, Sm TGR inh inconclusive
CCN(CC)CCC(=O)N1c2ccccc2Sc2ccc(Cl)cc21	Pf growth 96h 1.65µM, Pf growth 48h inconclusive (no result: SARS PLP yeast)
CCCN(CCC)CCCNC(=O)c1cc2c(=O)n(C)c3ccccc3c2s1	Sm TGR inh 10µM (no result: Pf growth 96h, SARS PLP yeast, Pf growth 48h, AmpC no deterg)
C/C(=N\N=C1\NC(=O)C(CC(=O)O)S1)c1ccccn1 (stereo not drawn)	Pf growth 96h 1.2µM, Pf growth 48h 10µM
CCCSc1ncc(Cl)c(C(=O)Nc2c(C(=O)c3ccc(C)cc3)oc3ccccc23)n1	none (no result: Pf growth 96h, SARS PLP yeast, Pf growth 48h, AmpC no deterg)
OCC1CCCN(c2ncnc3scc(-c4ccccc4)c23)C1 (stereo not drawn)	Pf growth 96h inconclusive, Pf growth 48h inconclusive
CCOC(=O)C1CCCN(CC(=O)Nc2c(C(=O)OC)[nH]c3ccc(Br)cc23)C1 (stereo not drawn)	Pf growth 96h inconclusive, Pf growth 48h inconclusive
CCOc1ccccc1NC(=S)NC1CCCCC1	Pf growth 48h inconclusive
Cc1ccc(CN2CCC(CO)(CC3CCCCO3)CC2)o1 (stereo not drawn)	Pf growth 96h inconclusive, Sm TGR inh 44.7µM
CC(C)N1CCN(Cc2ccccc2-c2ccco2)CC1CCO (stereo not drawn)	Pf growth 96h inconclusive
O=C(NCC1CCCN(Cc2cccc(OCCO)c2)C1)c1ccc(F)cc1 (stereo not drawn)	Pf growth 96h inconclusive
C=CCn1cnc2c(c1=O)c1nc3ccccc3nc1n2-c1ccc(C)cc1	Pf growth 96h inconclusive
COC(=O)CCS(=O)(=O)c1nc(-c2ccccc2)cc(C(F)(F)F)n1	Sm TGR inh 8.9µM, AmpC detergent inconclusive (no result: Pf growth 96h)
